# From PubChem BioAssay
# Activity calls are given as the source filed them.
# Key:
# [1] = optical density shifts of acrAB sulA E. coli – strain DRC41, OD650, 48 h, E. coli filamentation inducer project, primary screen (AID 1152); settings: higher = more signal, called active from +8 up or from −8 down;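 further: E. coli MC1000 strain DRC41 lacking acrAB efflux pump and sulA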
# [2] = probe aLefty1 binding on compound microarray – biochemical, small-molecule microarray, 635/667 nm fluorescence, primary screen (AID 1153); settings: higher = more signal;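 further: score merges spot fluorescence with signal-to-noise ratio from the scanned slide images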
# [3] = plasmodial surface anion channel blockers, osmotic lysis – cell-based, P. falciparum Indochina, OD700, 1 h, primary screen (AID 1154); settings: P. falciparum Indochina infected RBC osmotic lysis, higher = more signal, called active from +8 up or from −8 down
# [4] = plasmodial surface anion channel blockers, osmotic lysis – cell-based, P. falciparum Indochina, OD700, 2 h, primary screen (AID 1155);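 further: lysis reports solute entry through the parasite surface anion channel PSAC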; settings: P. falciparum Indochina infected erythrocytes, higher = more signal, called active from +8 up or from −8 down
# [5] = changes in parasitized red cell lysis, either direction – P. falciparum Indochina, OD700, 3 h, PSAC antagonist project, primary screen (AID 1156); settings: P. falciparum-infected erythrocytes, osmotic lysis, higher = more signal, called active from +8 up or from −8 down
# [6] = plasmodial surface anion channel blockers, osmotic lysis – cell-based, P. falciparum Indochina, OD700, 18 h, primary screen (AID 1157); settings: P. falciparum Indochina infected erythrocytes, osmotic lysis OD700, 18 h; higher = more signal, called active from +8 up or from −8 down
# [7] = S6 kinase pathway phospho-S6 level changes – cell-based, A549, cytoblot, luminescence, serum-stimulated, primary screen (AID 1158); settings: 5 h, higher = more signal;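 further: serum-stimulated A549 lung adenocarcinoma cells; signal is phosphorylated S6 detected by cytoblot immunostaining with HRP secondary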
# [8] = biological target: NADPH oxidase 2 (Homo sapiens) (UniProt P04839); assay: compounds shifting NOX2 Amplex Red fluorescence – cell-based, HEK293-NOX2, PMA-stimulated, NOX inhibitor project, primary screen (AID 1159); settings: 45 min, higher = more signal, called active from +8 up or from −8 down; further: test concentration not given here
# [9] = biological target: NADPH oxidase 4 (Homo sapiens) (UniProt Q9NPH5); assay: compounds shifting NOX4 Amplex Red fluorescence – cell-based, HEK293-NOX4, tetracycline-induced, NOX inhibitor project, primary screen (AID 1160); settings: HEK293-NOX4, Amplex Red H2O2 fluorescence, 45 min; higher = more signal, called active from +8 up or from −8 down
# [10] = biological target: NADPH oxidase 5 (Homo sapiens) (UniProt Q96PH1); assay: compounds shifting NOX5 Amplex Red fluorescence – cell-based, HEK293-NOX5, NOX inhibitor project, primary screen (AID 1161); settings: HEK293-NOX5, ionomycin, 45 min, higher = more signal
# [11] = compound effects on lung adenocarcinoma cell viability – A549, calcein-AM fluorescence, 48 h, basal, profiling panel (AID 1162); settings: higher = more signal; further: test concentration not given here
# [12] = compound effects on differentiated 3T3-L1 adipocyte viability – cell-based, 3T3-L1 adipocytes, calcein-AM fluorescence, 48 h, basal, profiling panel (AID 1163); settings: 3T3-L1 adipocytes viability, higher = more signal; further: test concentration not given here
# [13] = compound effects on hepatocellular carcinoma cell viability – HepG2, calcein-AM fluorescence, 48 h, basal, profiling panel (AID 1164); settings: higher = more signal; further: test concentration not given here
# [14] = compound effects on multiple myeloma cell viability – MM1S, calcein-AM fluorescence, 48 h, basal, profiling panel (AID 1165); settings: higher = more signal;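 further: viability of MM1S multiple myeloma cells under basal unstimulated conditions; test concentration not given here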
# [15] = calcein-AM signal in unstimulated myeloma cells – cell-based, calcein-AM fluorescence, 48 h, PK04 Diversity Set, profiling panel (AID 1166); settings: RPMI8226 myeloma viability, higher = more signal;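 further: cells grown under basal conditions without added stimulus; test concentration not given here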
# [16] = JC-1 mitochondrial signal, unstimulated HepG2 cells – cell-based, JC-1 fluorescence, 24 h, 100 nL compound, profiling panel (AID 1167); settings: HepG2 mitochondrial potential, higher = more signal; further: test concentration not given here
# [17] = JC-1 mitochondrial signal, unstimulated adipocytes – cell-based, JC-1 fluorescence, 3T3-L1 adipocytes, 24 h, 100 nL compound, profiling panel (AID 1168); settings: JC-1 mitochondrial fluorescence, higher = more signal, called active from +8 up or from −8 down; further: test concentration not given here
# [18] = JC-1 mitochondrial signal, unstimulated myeloma cells – cell-based, JC-1 fluorescence, RPMI8226, 24 h, 100 nL compound, profiling panel (AID 1169); settings: JC-1 mitochondrial potential fluorescence, higher = more signal; further: test concentration not given here
# [19] = JC-1 mitochondrial signal, unstimulated MM1S myeloma – cell-based, JC-1 fluorescence, 24 h, 100 nL compound, profiling panel (AID 1170); settings: MM1S mitochondrial potential, higher = more signal; further: test concentration not given here
# [20] = resazurin metabolic signal in A549 cells – cell-based, resazurin fluorescence, 24 h, PK04 Diversity Set, profiling panel (AID 1171); settings: A549 viability, higher = more signal, called active from +8 up or from −8 down; further: test concentration not given here
# Chain of NADPH oxidase 2 (Homo sapiens) (P04839 whole entry, looked up): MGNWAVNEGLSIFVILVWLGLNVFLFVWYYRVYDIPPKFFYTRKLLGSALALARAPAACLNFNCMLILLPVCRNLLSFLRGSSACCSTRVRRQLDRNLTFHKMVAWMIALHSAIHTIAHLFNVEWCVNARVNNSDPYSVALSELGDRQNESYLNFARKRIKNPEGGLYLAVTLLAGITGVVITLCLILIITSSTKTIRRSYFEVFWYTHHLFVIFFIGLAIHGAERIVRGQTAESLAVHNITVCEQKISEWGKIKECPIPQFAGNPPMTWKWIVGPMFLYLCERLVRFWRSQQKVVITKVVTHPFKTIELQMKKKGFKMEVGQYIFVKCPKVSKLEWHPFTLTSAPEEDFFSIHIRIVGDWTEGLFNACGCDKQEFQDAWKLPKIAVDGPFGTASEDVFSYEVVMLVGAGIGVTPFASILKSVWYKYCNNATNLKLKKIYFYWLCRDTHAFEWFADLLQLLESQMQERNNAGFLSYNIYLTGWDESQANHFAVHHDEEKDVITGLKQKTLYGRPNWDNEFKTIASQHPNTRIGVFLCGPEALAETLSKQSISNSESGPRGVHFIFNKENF
# Chain of NADPH oxidase 5 (Homo sapiens) (Q96PH1 whole entry, looked up): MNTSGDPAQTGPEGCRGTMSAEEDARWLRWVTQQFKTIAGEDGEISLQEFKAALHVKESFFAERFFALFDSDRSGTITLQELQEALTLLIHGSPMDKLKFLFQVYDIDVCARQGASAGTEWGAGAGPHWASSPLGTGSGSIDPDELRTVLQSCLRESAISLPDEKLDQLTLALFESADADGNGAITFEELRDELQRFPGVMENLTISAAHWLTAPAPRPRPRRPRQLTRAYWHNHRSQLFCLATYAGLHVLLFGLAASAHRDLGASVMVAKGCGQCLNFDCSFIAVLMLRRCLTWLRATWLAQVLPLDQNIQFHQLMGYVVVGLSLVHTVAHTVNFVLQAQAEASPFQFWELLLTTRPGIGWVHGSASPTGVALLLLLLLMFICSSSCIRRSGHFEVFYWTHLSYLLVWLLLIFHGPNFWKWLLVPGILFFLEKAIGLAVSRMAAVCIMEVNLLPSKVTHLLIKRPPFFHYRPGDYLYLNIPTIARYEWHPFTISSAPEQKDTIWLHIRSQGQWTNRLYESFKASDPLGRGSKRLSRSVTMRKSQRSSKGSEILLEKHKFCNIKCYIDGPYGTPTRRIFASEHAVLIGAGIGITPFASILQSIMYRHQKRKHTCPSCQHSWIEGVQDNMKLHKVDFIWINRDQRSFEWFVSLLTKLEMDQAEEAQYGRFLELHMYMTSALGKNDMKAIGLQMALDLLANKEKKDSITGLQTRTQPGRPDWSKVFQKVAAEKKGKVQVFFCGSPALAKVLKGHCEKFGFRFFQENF
# Chain of NADPH oxidase 4 (Homo sapiens) (Q9NPH5 whole entry, looked up): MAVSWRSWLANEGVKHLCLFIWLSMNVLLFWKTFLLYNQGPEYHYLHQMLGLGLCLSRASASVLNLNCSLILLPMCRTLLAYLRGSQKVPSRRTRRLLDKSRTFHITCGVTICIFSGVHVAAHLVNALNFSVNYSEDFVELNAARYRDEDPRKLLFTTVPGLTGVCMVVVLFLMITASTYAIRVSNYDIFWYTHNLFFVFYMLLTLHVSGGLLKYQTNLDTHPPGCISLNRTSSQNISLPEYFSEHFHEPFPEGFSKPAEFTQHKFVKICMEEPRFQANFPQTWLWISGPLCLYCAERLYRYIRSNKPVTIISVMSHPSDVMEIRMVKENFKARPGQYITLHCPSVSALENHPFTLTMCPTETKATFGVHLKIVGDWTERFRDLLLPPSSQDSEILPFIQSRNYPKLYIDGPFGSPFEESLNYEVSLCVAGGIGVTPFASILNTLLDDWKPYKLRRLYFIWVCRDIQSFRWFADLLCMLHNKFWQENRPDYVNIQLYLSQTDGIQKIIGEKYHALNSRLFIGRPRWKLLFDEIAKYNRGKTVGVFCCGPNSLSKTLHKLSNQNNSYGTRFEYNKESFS
SMILES,z-score [1],composite z-score [2],z-score [3],z-score [4],z-score [5],z-score [6],z-score [7],z-score [8],z-score [9],z-score [10],z-score [11],z-score [12],z-score [13],z-score [14],z-score [15],z-score [16],z-score [17],z-score [18],z-score [19],z-score [20]
C=CCC(OC(C)=O)[C@@H]1[C@@H](N(Cc2cccc3ccccc23)C(=O)Cc2ccc(F)cc2)c2cc(OCCCO)ccc2N1C(=O)c1ccc(-c2ccccc2)cc1 (stereo not given in full),0.341 (inactive),0.0184,0.616 (inactive),0.743 (inactive),-0.402 (inactive),-0.278 (inactive),-0.18,0.227 (inactive),0.795 (inactive),1.77,-0.546,0.905,0.111,0.867,-0.61,1.35,-0.389 (inactive),-0.104,0.302,0.736 (inactive)
COCCOC(=O)N1C(=O)[C@@]2(c3cc(C#CCCO)ccc31)[C@H](c1ccccc1OCCO)N1[C@H](c3ccccc3)[C@H](c3ccccc3)OC(=O)[C@H]1[C@@H]2C(=O)N1CCCCCCC1,1.59 (inactive),2.58,2.44 (inactive),0.0348 (inactive),0.431 (inactive),0.951 (inactive),0.626,0.6 (inactive),1.29 (inactive),1.35,0.66,0.961,1.03,0.115,-0.004,0.454,0.339 (inactive),-0.155,-1.31,0.596 (inactive)
CC(=O)n1cc(C(O)C2C=CC3C(=O)N(c4ccccc4)C(=O)C3N2Nc2ccc(C(C)C)cc2)c2ccccc21 (stereo not given),-1.44 (inactive),0.698,2.38 (inactive),0.959 (inactive),-0.43 (inactive),1.46 (inactive),-1.04,-1.19 (inactive),-2.92 (inactive),-3.44,-0.545,-0.745,-1.08,-0.829,-1.33,-0.975,-1.16 (inactive),-0.886,0.299,0.169 (inactive)
O=C(NCC(O)CO)[C@@]1(CCS(=O)(=O)c2ccccc2)COC(c2ccc(OCCCO)cc2)=N1 (stereo not given in full),0.457 (inactive),0.467,29.3 (active),22.3 (active),1.7 (inactive),2.91 (inactive),-0.245,0.299 (inactive),1.77 (inactive),1.51,-0.696,-0.0875,0.261,-1.29,-0.187,-0.341,-0.834 (inactive),0.747,-0.815,1.01 (inactive)
O=C(O)[C@@H]1C[C@@H]2C(=O)N3CCC[C@H]3C(=O)N2[C@@H]1c1cccc(OCCO)c1,0.807 (inactive),2.57,2.94 (inactive),0.591 (inactive),-1.77 (inactive),0.35 (inactive),0.132,1.29 (inactive),0.355 (inactive),1.59,0.0951,0.717,-0.439,-0.456,-0.159,0.591,0.283 (inactive),0.817,0.718,-0.0326 (inactive)
C=C(CCCC)C(=O)CC[C@H](OC(C)=O)c1ccc(OCCO)cc1,2.2 (inactive),-0.316,11.3 (active),0.316 (inactive),1.61 (inactive),-0.623 (inactive),2,-3.16 (inactive),-1.5 (inactive),-3.11,0.95,3.04,-0.0781,-2.86,-3.54,0.764,-0.387 (inactive),-0.248,-1.39,0.697 (inactive)
CS(=O)(=O)CCOC(=O)C1=CC(CCCO)=CC(C2CC2)N(Cc2cccc(OC(F)(F)F)c2)C=C1C(=O)OCCS(C)(=O)=O (stereo not given),-1.07 (inactive),0.0392,2.65 (inactive),0.404 (inactive),-0.352 (inactive),0.675 (inactive),-0.662,0.944 (inactive),0.19 (inactive),-1.29,0.78,0.751,0.572,-2.98,-1.18,1.92,-0.374 (inactive),-0.34,-0.0798,0.538 (inactive)
CN(C)C(=O)[C@]1(CCS(=O)(=O)c2ccccc2)N=C(c2ccc(OCCCO)cc2)O[C@@H]1c1ccccc1,0.0024 (inactive),-0.0072,30.8 (active),25.7 (active),2.91 (inactive),6.06 (inactive),0.0637,-0.461 (inactive),1.52 (inactive),-2.3,-1.05,1.02,-0.416,-0.675,-0.76,1.34,-0.132 (inactive),-0.783,-1.24,-0.482 (inactive)
O=C1N[C@@H](Cc2ccccc2)C(=O)N2[C@@H]1C[C@@H](C(=O)O)[C@H]2c1ccc(O)cc1,1.13 (inactive),0.47,6.71 (inactive),1.04 (inactive),-2.73 (inactive),0.595 (inactive),-0.0505,-6.08 (inactive),-4.88 (inactive),-2.63,-0.178,0.699,-0.361,-3.36,0.293,0.873,0.649 (inactive),0.201,-0.75,-0.182 (inactive)
